Laboratory results taken from PubChem BioAssay (NCATS).
Results filed as inconclusive are left out. Activity calls are given as the source filed them. Unless noted, calls follow the shape of the full dose curve.

Tested on: not listed separately
Assay: qHTS for Inhibitors of the Functional Ribonucleoprotein Complex (vRNP) of Lymphocytic Choriomeningitis Arenaviruses (LCMV): Viability assay - alamar blue signal for LCMV Primary Screen (AID 1347085; calls by dose curve; tested in HEK293 reporter line; also: nearly all actives have a fitted effect of over 80% in size)
Conditions: alamar blue viability counter-screen, LCMV vRNP screen cells; series mostly up to 57.5 µM; activity change, negative = lower viability: at the top concentration
% is scaled to controls: 0 for no effect and ±100 for the full control effect.

Compound	activity change, negative = lower viability
COC(=O)Cc1ccccc1	3.55% [at 115 µM] (inactive)
CN(CC=CC#CC(C)(C)C)Cc1cccc2ccccc12	0.732% (inactive)
COc1ccc2cc1Oc1ccc(cc1)CC1c3cc(c(OC)cc3CCN1C)Oc1c(OC)c(OC)c(OC)c3c1C(C2)N(C)CC3 (stereo not given)	4.59% [at 24.7 µM] (inactive)
CC1(C)C[C@H](O)[C@]2(CO)[C@H](O)C[C@]3(C)C(=CCC4[C@@]5(C)CC[C@H](O)C(C)(C)C5CC[C@]43C)[C@@H]2C1 (stereo not given in full)	14% (inactive)
CCN1C[C@]2(C)CCC(OC)[C@@]34C5C[C@@H]6CC[C@@](O)(C5C(=O)O6)[C@@H](C(O)C23)[C@@H]14 (stereo not given in full)	4.58% (inactive)
c1cnc2c(-c3nccc4c3[nH]c3ccccc34)cccc2c1	-23.1% (inactive)
CC1=CCC[C@@H]2[C@@](C)(CC/C(C)=C/C(=O)O)[C@H](C)CC[C@@]12C	12.9% (inactive)
C=C(C)[C@@H]1CC[C@]2(C(=O)O)CC[C@]3(C)C(CCC4[C@@]5(C)CC[C@H](O)C(C)(C)C5CC[C@]43C)C12 (stereo not given in full)	6.78% (inactive)
COc1ccc(-c2coc3cc(OC)cc(O)c3c2=O)cc1	0.671% (inactive)
OCc1ccccc1O[C@@H]1O[C@H](CO)[C@H](O)[C@H](O)[C@H]1O	-8.32% (inactive)
C=C(C=O)C[C@@H]1C[C@H](O)C2OC3C[C@]4(C)OC5/C=C\CC6OC7C(CC=CCC6OC5CCCC4OC3CC2O1)OC1CC2OC3CC(=O)OC3C[C@@H](C)C[C@@]2(C)OC1C[C@@H]7C (stereo not given in full)	0.778% (inactive)
COc1c2c(c(CCC(=O)O)c3c1C=CC(C)(C)O3)OC(C)(C)C=C2	9.45% (inactive)
C=C(C)C(O)CC/C(C)=C/Cc1c(O)ccc(C(=O)/C=C/c2ccc(O)cc2)c1O (stereo not given)	-0.38% (inactive)
CC(C)CNC(=O)/C=C/C=C/CCCCCC/C=C/c1ccc2c(c1)OCO2	0.432% (inactive)
NCCC(=O)c1ccccc1N	6.43% (inactive)
CC(C)C/C=C(\C=O)c1ccccc1	8.8% [at 115 µM] (inactive)
C=C1[C@@H](OC(C)=O)CC[C@]2(C)[C@@H]1C[C@@H]1C[C@H](OC(C)=O)C(C)=C([C@@H](OC(C)=O)[C@@H]2OC(C)=O)C1(C)C	13.4% (inactive)
Cc1cc(OCCCc2c(C(=O)O)n(Cc3cccnc3)c3c(-c4c(COc5ccc(N6CCN([S+](C)(=O)[O-])CC6)cc5)nn(C)c4C)cccc23)cc(C)c1Cl	-22.6% (inactive)
CC(C)=CCC[C@](C)(O[C@@H]1O[C@H](CO[C@@H]2OC[C@H](O[C@@H]3OC[C@@H](O)[C@H](O)[C@H]3O)[C@H](O)[C@H]2O)[C@@H](O)[C@H](O)[C@H]1O)C1CC[C@]2(C)C1[C@H](O)CC1[C@@]3(C)CC[C@H](O)C(C)(C)C3[C@@H](O)C[C@]12C (stereo not given in full)	11.4% (inactive)
CCOC(=O)/C=C/c1ccccc1	8.35% [at 115 µM] (inactive)
COc1cc2c(cc1O)[C@@H]1Cc3cc(O)c(OC)cc3[C@H](C2)N1C	6.17% (inactive)
O=C(O)Cc1ccc(O)cc1	12.1% (inactive)
N=C1SC(=Cc2ccc(-c3ccc4c(c3)C(=O)NC4=O)o2)C(=O)N1c1ccc(Br)cc1	21.9% (inactive)
C[C@]12CC[C@@H](O)CC1=CC(=O)C1C2CC[C@]2(C)C(=O)[C@H](O)CC12 (stereo not given in full)	21.3% (inactive)
COc1ccc([C@@]23Oc4cc(OC)cc(OC)c4[C@]2(O)[C@H](O)[C@H](C(=O)N(C)C)[C@H]3c2ccccc2)cc1	-147% (inactive)

Target: Nucleoprotein (Lymphocytic choriomeningitis virus (strain Armstrong)) (UniProt P09992)
Sequence (P09992 whole entry, looked up): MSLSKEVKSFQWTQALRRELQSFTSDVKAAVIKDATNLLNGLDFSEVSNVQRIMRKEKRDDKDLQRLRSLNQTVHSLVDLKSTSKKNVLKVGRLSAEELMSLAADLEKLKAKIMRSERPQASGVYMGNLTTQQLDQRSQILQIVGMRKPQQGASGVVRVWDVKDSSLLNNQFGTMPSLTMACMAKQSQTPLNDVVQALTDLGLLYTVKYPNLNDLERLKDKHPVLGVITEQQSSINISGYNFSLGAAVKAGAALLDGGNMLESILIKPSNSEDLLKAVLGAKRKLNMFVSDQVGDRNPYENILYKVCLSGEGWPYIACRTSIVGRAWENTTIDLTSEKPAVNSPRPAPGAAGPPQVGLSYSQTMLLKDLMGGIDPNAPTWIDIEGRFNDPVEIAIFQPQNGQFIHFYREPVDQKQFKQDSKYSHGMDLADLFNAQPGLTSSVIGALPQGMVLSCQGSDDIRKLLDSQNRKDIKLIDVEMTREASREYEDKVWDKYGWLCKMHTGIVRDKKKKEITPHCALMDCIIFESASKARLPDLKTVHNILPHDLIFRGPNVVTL
Assay: qHTS for Inhibitors of the Functional Ribonucleoprotein Complex (vRNP) of Lymphocytic Choriomeningitis Arenaviruses (LCMV): LCMV Primary Screen - GLuc reporter signal (AID 1347086); also: nearly all actives have a fitted effect of over 70% in size; also: potency is read from the fitted curve at half-maximal effect
Conditions: LCMV minigenome vRNP cell assay, Gaussia luciferase reporter; series mostly up to 57.5 µM; activity change, negative = inhibition: at the top concentration

Compound	activity change, negative = inhibition	Potency
COc1ccc(-c2coc3cc(O)ccc3c2=O)cc1OC	1.97% (inactive)	
C#CCCC[C@@H]1OC(=O)CNC(=O)C([C@@H](C)CC)NC(=O)[C@@H]2CCCN2C(=O)C([C@@H](C)CC)OC(=O)[C@H](Cc2ccccc2)N(C)C(=O)[C@H](C(C)C)NC(=O)C1(C)C (stereo not given in full)	4.62% (inactive)	
c1ccc(-c2ccncc2)cc1	7.53% (inactive)	
C=C1C(=O)O[C@H]2C[C@]3(C)C([C@@H](OC(=O)/C(C)=C/C)[C@H]12)[C@](C)(O)CC[C@H]3O (stereo not given in full)	-30.9% (inactive)	
C=C1[C@@H]2C[C@]3(C(CC2=O)[C@]24C5C[C@H]3[C@H]2N(CC)C[C@]5(C)CC[C@@H]4O)[C@@H]1O (stereo not given in full)	24.5% (inactive)	
O=c1ccn([C@H]2C[C@H](O)[C@@H](CO)O2)c(=O)[nH]1	5.7% (inactive)	
O=C1C=C(O)c2c(O)cc(O)c(O)c2C1=O	-1.37% (inactive)	
CC1CCC[C@H](O)CCCCCc2cc(O)cc(O)c2C(=O)O1 (stereo not given in full)	-1.66% (inactive)	
CCCCCCCC(=O)C(C)C(=O)N(C)[C@H](Cc1ccc(OC)cc1)C(=O)N(C)[C@H](C(N)=O)C(C)C (stereo not given in full)	-19.5% (inactive)	
COc1c2n(C)ccc3c-2n(c(=O)c1=O)c1ccccc31	13.9% (inactive)	
CCCCCCCCCCCCCCCC(=O)OC(CO)CO	-0.436% (inactive)	
O=c1c(-c2ccc(O)cc2)coc2cc(OC3O[C@H](CO)[C@H](O)[C@H](O)[C@H]3O)cc(O)c12 (stereo not given in full)		19.3 µM (active)
C[C@H]1CC[C@@H]2[C@@H](C)[C@H]3C(C[C@H]4C5CC[C@H]6C[C@@H](O)CC[C@]6(C)C5CC[C@]34C)N2C1 (stereo not given in full)	17.3% (inactive)	
Cc1nc(C)c(C)nc1C	21.6% [at 115 µM] (inactive)	
c1ccc(CN(Cc2ccccc2)Cc2ccccc2)cc1	20.3% [at 115 µM] (inactive)	
COC(=O)Cc1ccccc1	7.62% [at 115 µM] (inactive)	
CN(CC=CC#CC(C)(C)C)Cc1cccc2ccccc12	8.96% (inactive)	
COc1ccc2cc1Oc1ccc(cc1)CC1c3cc(c(OC)cc3CCN1C)Oc1c(OC)c(OC)c(OC)c3c1C(C2)N(C)CC3 (stereo not given)	7.27% [at 24.7 µM] (inactive)	
CC1(C)C[C@H](O)[C@]2(CO)[C@H](O)C[C@]3(C)C(=CCC4[C@@]5(C)CC[C@H](O)C(C)(C)C5CC[C@]43C)[C@@H]2C1 (stereo not given in full)	14.2% (inactive)	
CCN1C[C@]2(C)CCC(OC)[C@@]34C5C[C@@H]6CC[C@@](O)(C5C(=O)O6)[C@@H](C(O)C23)[C@@H]14 (stereo not given in full)	32.2% (inactive)	

Compound	activity change, negative = inhibition	Potency
c1cnc2c(-c3nccc4c3[nH]c3ccccc34)cccc2c1	-9.99% (inactive)	
CC1=CCC[C@@H]2[C@@](C)(CC/C(C)=C/C(=O)O)[C@H](C)CC[C@@]12C	26.2% (inactive)	
C=C(C)[C@@H]1CC[C@]2(C(=O)O)CC[C@]3(C)C(CCC4[C@@]5(C)CC[C@H](O)C(C)(C)C5CC[C@]43C)C12 (stereo not given in full)	-1.78% (inactive)	
COc1ccc(-c2coc3cc(OC)cc(O)c3c2=O)cc1	10.4% (inactive)	
OCc1ccccc1O[C@@H]1O[C@H](CO)[C@H](O)[C@H](O)[C@H]1O	-8.18% (inactive)	
C=C(C=O)C[C@@H]1C[C@H](O)C2OC3C[C@]4(C)OC5/C=C\CC6OC7C(CC=CCC6OC5CCCC4OC3CC2O1)OC1CC2OC3CC(=O)OC3C[C@@H](C)C[C@@]2(C)OC1C[C@@H]7C (stereo not given in full)	17.1% (inactive)	
COc1c2c(c(CCC(=O)O)c3c1C=CC(C)(C)O3)OC(C)(C)C=C2	28% (inactive)	
C=C(C)C(O)CC/C(C)=C/Cc1c(O)ccc(C(=O)/C=C/c2ccc(O)cc2)c1O (stereo not given)	4.48% (inactive)	
CC(C)CNC(=O)/C=C/C=C/CCCCCC/C=C/c1ccc2c(c1)OCO2	9.29% (inactive)	
NCCC(=O)c1ccccc1N	7.8% (inactive)	
CC(C)C/C=C(\C=O)c1ccccc1	11.4% [at 115 µM] (inactive)	
C=C1[C@@H](OC(C)=O)CC[C@]2(C)[C@@H]1C[C@@H]1C[C@H](OC(C)=O)C(C)=C([C@@H](OC(C)=O)[C@@H]2OC(C)=O)C1(C)C	3.69% (inactive)	
Cc1cc(OCCCc2c(C(=O)O)n(Cc3cccnc3)c3c(-c4c(COc5ccc(N6CCN([S+](C)(=O)[O-])CC6)cc5)nn(C)c4C)cccc23)cc(C)c1Cl	5.72% (inactive)	
CC(C)=CCC[C@](C)(O[C@@H]1O[C@H](CO[C@@H]2OC[C@H](O[C@@H]3OC[C@@H](O)[C@H](O)[C@H]3O)[C@H](O)[C@H]2O)[C@@H](O)[C@H](O)[C@H]1O)C1CC[C@]2(C)C1[C@H](O)CC1[C@@]3(C)CC[C@H](O)C(C)(C)C3[C@@H](O)C[C@]12C (stereo not given in full)	1.07% (inactive)	
CCOC(=O)/C=C/c1ccccc1	2.15% [at 115 µM] (inactive)	
COc1cc2c(cc1O)[C@@H]1Cc3cc(O)c(OC)cc3[C@H](C2)N1C	14.6% (inactive)	
O=C(O)Cc1ccc(O)cc1	20% (inactive)	
N=C1SC(=Cc2ccc(-c3ccc4c(c3)C(=O)NC4=O)o2)C(=O)N1c1ccc(Br)cc1	31.1% (inactive)	
C[C@]12CC[C@@H](O)CC1=CC(=O)C1C2CC[C@]2(C)C(=O)[C@H](O)CC12 (stereo not given in full)	26.8% (inactive)	
COc1ccc([C@@]23Oc4cc(OC)cc(OC)c4[C@]2(O)[C@H](O)[C@H](C(=O)N(C)C)[C@H]3c2ccccc2)cc1	-59.8% (inactive)	
